A selection: hits, their analogues and other compounds. The true share with any hit is near 4%.
TWEAK Fn14 block: TWEAK-Fn14 signaling inhibition | TWEAK-stimulated Fn14 reporter cells, luciferase luminescence, 8 h | inhibition, % at 10 µM | 360,000 compounds, 2% hits; in the data active means inhibition above about 50%
CF NFkB block: cystic fibrosis NF-kB activation inhibition; KKLEB NF-kB-GFP reporter, PAF-induced, GFP fluorescence overnight; inhibition, % at 5 µM; 360,000 compounds, 0.86% hits;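 active means at least 50% inhibition at 5 µM, scaled per plate between neutral and stimulator controls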;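 further: PAF is a Pseudomonas aeruginosa culture filtrate used as stimulus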
HIF-2a block: blocks HIF-2a reporter activity; 786-0 RCC cells HIF-2a reporter, luciferase luminescence, overnight; 360,000 compounds, 0.72% hits; inhibition, % at 18.8 µM;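 active means inhibition of the luminescence signal of 40% or more relative to plate controls, in a single-dose primary screen at 18.75 µM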
Peg3 prom inh: reduces Peg3 promoter-driven luciferase expression in HeLa | HeLa PEG-Prom luciferase reporter, luminescence, overnight | inhibition, % at 20 µM | 360,000 compounds, 1.7% hits;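 active means inhibition of at least 50% at 20 µM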
KKLEB cytotox: counter-screen for CF NF-kB inhibitors: cytotoxicity. KKLEB CF airway cells viability, ATPlite luminescence, overnight; hits give low values; cells stimulated with P. aeruginosa culture filtrate. activity change (cytotoxicity), % at 5 µM. 360,000 compounds, 0.36% hits;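 active means corrected activity change at or below -50% at 5 µM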
TROY signal inh: blocks TROY-dependent signaling in reporter cells. Q293 LMP1-TROYcd NF-kB luciferase reporter, 4 h. inhibition, % at 10 µM. 360,000 compounds, 0.98% hits. AID 1347056;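 active means compounds whose plate-normalised and pattern-corrected inhibition of the luciferase reporter signal at the single screening dose is 50% or more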
Mdm2-MdmX confirm: confirmation of inhibitors of human Mdm2/MdmX interaction, set 2 | shares compounds with HIF-2a block | SaOS-2 split-luciferase Mdm2/MdmX complementation, luminescence | inhibition, % at 8 µM | 740 compounds, 99% hits;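 active means mean inhibition of the luminescence signal across two replicates at or above 26 percent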
Target sequence (O15151 whole entry, looked up): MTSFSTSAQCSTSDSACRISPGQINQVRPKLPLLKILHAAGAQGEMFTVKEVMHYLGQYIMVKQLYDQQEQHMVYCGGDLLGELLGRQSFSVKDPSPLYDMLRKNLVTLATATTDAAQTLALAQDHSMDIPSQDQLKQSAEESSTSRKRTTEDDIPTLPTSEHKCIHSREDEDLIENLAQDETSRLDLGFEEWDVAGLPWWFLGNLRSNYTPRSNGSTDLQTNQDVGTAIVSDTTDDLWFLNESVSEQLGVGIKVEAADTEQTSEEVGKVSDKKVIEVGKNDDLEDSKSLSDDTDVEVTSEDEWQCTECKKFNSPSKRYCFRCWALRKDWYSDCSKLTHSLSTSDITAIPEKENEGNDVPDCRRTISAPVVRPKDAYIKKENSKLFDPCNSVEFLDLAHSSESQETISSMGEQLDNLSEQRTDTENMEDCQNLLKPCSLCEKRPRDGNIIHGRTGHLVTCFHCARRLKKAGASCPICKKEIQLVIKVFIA
Target sequence (Q00987 whole entry, looked up): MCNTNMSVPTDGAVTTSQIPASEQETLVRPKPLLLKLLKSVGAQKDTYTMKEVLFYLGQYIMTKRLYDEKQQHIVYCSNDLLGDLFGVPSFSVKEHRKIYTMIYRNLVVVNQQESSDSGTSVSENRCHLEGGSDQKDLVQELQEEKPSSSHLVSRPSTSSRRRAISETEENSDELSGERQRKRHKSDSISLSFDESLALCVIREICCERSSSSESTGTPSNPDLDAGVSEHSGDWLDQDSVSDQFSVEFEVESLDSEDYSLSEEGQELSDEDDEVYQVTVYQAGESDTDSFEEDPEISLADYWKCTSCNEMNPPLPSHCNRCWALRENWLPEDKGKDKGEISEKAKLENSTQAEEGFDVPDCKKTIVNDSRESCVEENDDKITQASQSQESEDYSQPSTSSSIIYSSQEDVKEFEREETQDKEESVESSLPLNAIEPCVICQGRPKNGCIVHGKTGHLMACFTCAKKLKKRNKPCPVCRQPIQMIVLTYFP
HIF-2a conf: confirmation of HIF-2a inhibitors; shares compounds with HIF-2a block; 786-0 RCC cells, HIF-2a luciferase reporter luminescence, overnight; inhibition, % at 18.8 µM; 1,800 compounds, 56% hits;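 active means mean inhibition across four replicates of at least 40 percent at the single tested concentration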
HIF-1a counter: counter-screen for HIF-2a inhibitors: HIF-1a inhibition in MiaPaCa-2 cells. shares compounds with HIF-2a block. MiaPaCa-2 HIF-1a luciferase reporter, desferoxamine, overnight. inhibition, % at 18.8 µM. 1,800 compounds, 72% hits. AID 651589;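 active means mean inhibition of the reporter signal across four replicates at the single tested dose of 50% or more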
Of the large screens only hits and unclear results are named; the others gave an inactive call (follow-up assays come after a bar, where shown).

Cc1cc(Oc2ccc(C(F)(F)F)cc2[N+](=O)[O-])c2c3c(c(=O)oc2c1)CCC3	none
NC(=S)c1cn(C2OC(CO)C(O)C2O)c2ncnc(N)c12 (stereo not given)	TWEAK Fn14 block 103, CF NFkB block 90, HIF-2a block 52, Peg3 prom inh 107, KKLEB cytotox -79, TROY signal inh 68 | HIF-2a conf inactive | HIF-1a counter 105
CCOC(=O)[C@]12Cc3ccc(C)cc3[C@H]1N(C1CCCCC1)C(=O)c1ccccc12	TWEAK Fn14 block 92, HIF-2a block 81, TROY signal inh 51 (no result: CF NFkB block, Peg3 prom inh, KKLEB cytotox) | HIF-2a conf 96 | HIF-1a counter 98
Nc1cc(Cl)c2nonc2c1[N+](=O)[O-]	TWEAK Fn14 block 58, CF NFkB block 76, HIF-2a block 94, Peg3 prom inh 107, KKLEB cytotox -76, TROY signal inh 70 | HIF-2a conf 97 | HIF-1a counter 103
C[n+]1c(-c2ccccc2)cc(-c2ccc(Cl)cc2)cc1-c1ccccc1	none
COC(=O)C1=C(c2ccc(F)cc2OCc2ccccc2)C[C@@H]2CC[C@H]1N2C	none
C=C1C(=O)OC2C1CCC(C)C1(O)C=CC(=O)C21C (stereo not given)	TWEAK Fn14 block 66, HIF-2a block 47, Peg3 prom inh 106 | HIF-2a conf inactive | HIF-1a counter 99
COc1cc2c(cc1OC)CN(c1ccc([N+](=O)[O-])c(C(F)(F)F)c1)CC2	TWEAK Fn14 block 74, HIF-2a block 46 | HIF-2a conf inactive | HIF-1a counter inactive
CC(=O)OC1(c2ccccc2)CCN(C)CC1(C)C (stereo not given)	none
Cc1ccc(-c2cc(-c3ccc(C)cc3)[n+](-c3ccc(C(=O)O)cc3)c(-c3ccc(C)cc3)c2)cc1	none
Cc1cccc(OP(=O)(NCc2ccccc2)Oc2cccc(C)c2)c1	HIF-2a block 68 | HIF-2a conf inactive | HIF-1a counter 80
Fc1cccc(-c2ccc3c(c2)CN(c2cccc(Cl)c2)Cc2cnnn2-3)c1	none
COC(=O)C1=C(c2ccccc2OCc2ccccc2)C[C@@H]2CC[C@H]1N2C(=O)NCc1ccc(F)cc1	none
CCN(CC)Cc1c[nH]c2ccccc12	none
CCOc1ccc(N=C2SCCCN2C)cc1	none
c1ccc(P(c2ccccn2)c2ccccn2)cc1	HIF-2a block 58, TROY signal inh 59 | HIF-2a conf inactive | HIF-1a counter inactive
COc1ccc(NC2=NC(C)(C)CS2)cc1	none
Nc1ncnc2c1ccn2[C@@H]1O[C@H](CO)[C@@H](O)[C@H]1O	TWEAK Fn14 block 95, CF NFkB block 87, HIF-2a block 35, Peg3 prom inh 100, KKLEB cytotox -97, TROY signal inh 52 | Mdm2-MdmX confirm 103 | HIF-2a conf inactive | HIF-1a counter 103
CCCCOC(=O)c1ccc(NC(=O)c2c(O)[nH]c(=O)[nH]c2=O)cc1	none
CCC(C)(O)C(=O)OC1C(=O)OC2CC3C(C)=CC(O)C(O)C3(C)C3C4(O)OCC23C1C(C)C4O (stereo not given)	TWEAK Fn14 block 92, HIF-2a block 46, Peg3 prom inh 95 | HIF-2a conf 45 | HIF-1a counter 102

From PubChem BioAssay
